Only some compounds are listed: those with a hit (about 1.8% of all), similar ones and a draw of the others.
hiPSC survival: enhancers of single-cell hiPSC survival, primary screen, ATPlite luminescence. hit rate 0.044% among 360,000. survival enhancement, % at 20 µM. 100% = ROCK inhibitor wells, 0% = DMSO. AID 602274, 2012; in the data active = survival enhancement above about 18%;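 note: cells exposed to compounds for 16 hours before the ATP read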
GSIS activator: GLuc luminescence reporter in INS-1E cells, primary screen for activators of glucose-dependent secretion of insulin. INS-1E GLuc reporter insulin secretion, 2-3 h. activation, % at 16.6 µM. hit rate 0.61% among 370,000. AID 743287, 2014;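 active = lowest replicate activation of at least 40%, so every replicate reaches that level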;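 note: 0% = median of neutral control wells and 100% = median of IBMX positive control wells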
ABCB6 inh MLPCN: ABCB6 transporter inhibitors, primary screen, K562-ABCB6 cells, flow cytometry, MLPCN library | ATP-binding cassette sub-family B member 6 (Homo sapiens), Q9NP58 | K562-ABCB6 porphyrin accumulation, 1 h; hits give low values | fluorescence ratio to DMSO, % at 10 µM | hit rate 0.19% among 360,000 | AID 602162, 2011;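 active = fluorescence ratio to DMSO below 75%, the collection mean minus 3 SD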;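 note: signal is porphyrin accumulated inside mitochondria; 100% equals median channel fluorescence of DMSO control wells; lower ratio means ABCB6 inhibition with less porphyrin fluorescence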
CendR NRP1 mod: modulators of CendR peptide binding to NRP-1, primary screen, biochemical, fluorescence polarization, uHTS | Neuropilin-1 (Homo sapiens), O14786 | AID 602438, 2012 | FAM-RPARPAR peptide binding to NRP-1 | hit rate 0.85% among 360,000 | inhibition, % at 25 µM;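 active = inhibition or corrected inhibition above about 18%, plus a signal ratio from 0.5 to 1.5, limit read from the data, passing the limit was not always enough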
Target sequence (O14786 whole entry, looked up): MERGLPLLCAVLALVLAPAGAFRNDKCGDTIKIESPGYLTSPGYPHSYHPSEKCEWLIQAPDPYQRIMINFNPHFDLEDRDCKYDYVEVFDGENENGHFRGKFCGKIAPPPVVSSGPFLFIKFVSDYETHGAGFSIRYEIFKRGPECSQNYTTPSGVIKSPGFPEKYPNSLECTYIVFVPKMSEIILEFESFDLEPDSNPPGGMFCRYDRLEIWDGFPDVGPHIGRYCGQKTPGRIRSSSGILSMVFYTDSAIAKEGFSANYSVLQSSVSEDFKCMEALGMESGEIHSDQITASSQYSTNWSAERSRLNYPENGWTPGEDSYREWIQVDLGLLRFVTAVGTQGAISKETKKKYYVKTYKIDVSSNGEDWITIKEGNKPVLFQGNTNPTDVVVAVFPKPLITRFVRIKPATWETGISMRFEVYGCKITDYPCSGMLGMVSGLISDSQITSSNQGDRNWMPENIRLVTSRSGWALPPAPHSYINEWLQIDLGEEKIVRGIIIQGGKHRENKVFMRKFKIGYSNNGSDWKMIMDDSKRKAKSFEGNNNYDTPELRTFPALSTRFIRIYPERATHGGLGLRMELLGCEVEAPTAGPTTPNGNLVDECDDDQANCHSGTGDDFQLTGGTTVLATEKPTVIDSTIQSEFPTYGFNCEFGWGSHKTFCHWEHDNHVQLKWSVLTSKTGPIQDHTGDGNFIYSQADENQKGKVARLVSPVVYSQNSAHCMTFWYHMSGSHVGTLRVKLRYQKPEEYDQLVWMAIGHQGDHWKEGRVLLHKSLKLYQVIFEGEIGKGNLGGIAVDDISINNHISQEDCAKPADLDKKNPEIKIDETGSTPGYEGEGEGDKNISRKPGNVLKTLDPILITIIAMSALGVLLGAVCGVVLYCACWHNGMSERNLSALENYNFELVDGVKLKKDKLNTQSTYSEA
ARNT-TACC3 inh: disruptors of ARNT/TACC3 protein interaction, primary screen, biochemical, AlphaScreen, single concentration; AlphaScreen His-ARNT PAS-B/GST-TACC3 binding, luminescence; TACC3 fragment carries E629A point mutation; inhibition, % at 9.99 µM; hit rate 0.66% among 390,000; AID 623870, 2012;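 active = mean inhibition of replicates at least 50% and at least half of replicates each reaching 50%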;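 note: 0% = complete ARNT plus TACC3 wells and 100% = ARNT alone without TACC3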
Starred values were filed as active, the others as inactive; / = not tested or not shown; ! = not active in a repeat.

SMILES	hiPSC survival	GSIS activator	ABCB6 inh MLPCN	CendR NRP1 mod	ARNT-TACC3 inh
O=C1c2cc([N+](=O)[O-])cc3cc([N+](=O)[O-])cc(c23)C(=O)N1c1ccccn1	-1.2	-24.8	108.0	28.1*	42.2
COc1cc(C(=O)OCC(=O)Nc2c(F)cccc2F)cc(OC)c1C	4.9	2.5	101.0	-12.5	-7.5
CC(C)CC#Cc1ccc([C@@H]2[C@@H](CO)N3C(=O)CN(C(=O)Cc4ccccc4)C[C@@H]23)cc1	/	-6.5	/	/	/
CSc1ccc(C2=CC(=O)C[C@H](c3ccc(Cl)cc3)C2)cc1	-0.1	0.2	96.0	27.8*	-3.1
c1ccc(C2CC(c3ccccc3)n3c(nc4ccccc43)N2)cc1 (centres undefined)	-2.5	11.5	91.0	24.3*	-7.3
CCCn1ncc(OC)c(Cl)c1=O	-1.5	/	97.0	22.2*	-0.8
CN1CCCC1CCNC1C2CC3CC(C2)CC1C3 (centres undefined)	-4.2	46.4*	107.0	-11.8	-2.8
CC(C)NC(=O)N(C)C[C@H]1OCCCC[C@H](C)Oc2ccc(NS(=O)(=O)c3cn(C)cn3)cc2C(=O)N([C@@H](C)CO)C[C@@H]1C	/	20.6	/	/	9.1
COC(=O)C1=C(C)N(Cc2ccc(Cl)cc2)C(=S)NC1c1cccc(OC)c1 (centres undefined)	/	-33.1	/	/	/
COCCNC(=O)C[C@@H]1C[C@H]2c3cc(NC(=O)Nc4ccccc4F)ccc3O[C@H]2[C@@H](CO)O1	/	6.1	/	/	-7.9
C=C1CN(Cc2ccccc2)S(=O)(=O)c2ccccc21	-0.8	6.3	99.0	24.4*	-1.2
CC(=O)N(C)C[C@@H]1Oc2ncc(C#Cc3ccccc3F)cc2C(=O)N([C@H](C)CO)C[C@@H]1C	/	23.3	/	/	-13.4
Cc1nc(-c2c(C(F)(F)F)noc2-c2ccc(O)cc2O)cs1	3.4	-13.8	82.0	8.8	39.3
CS(=O)(=O)c1ccc(S(=O)CC(=O)OCc2ccccc2)c([N+](=O)[O-])c1 (centres undefined)	-4.8	80.7*	108.0	1.6	0.9
O=C1C(Nc2ccc(O)cc2)=C/C(=N/S(=O)(=O)c2cccs2)c2ccccc21	-4.6	-1.9	123.0	19.7	66.6*
COc1ccc(/C=C2\SC(N3CCCCC3)=NC2=O)cc1OC	-0.4	66.0*	112.0	-10.6	0.9
Cc1ccc2c(c1)-c1cc(C)nn1C(c1sccc1C)N2 (centres undefined)	0.1	/	94.0	27.2*	/
Cc1ccc(Cl)cc1C1=CC(=O)C[C@H](c2ccc(F)cc2)C1	3.8	-11.3	96.0	26.6*	-3.4
CN(N)c1nc(-c2ccccc2)nnc1C(F)(F)F	1.9	4.3	92.0	34.1*	-0.2
CN(C)S(=O)(=O)c1cccc(NC(=S)N/N=C/c2cccc(O)c2)c1	2.2	-3.9	103.0	3.7	16.9
CC(=O)N1[C@@H]2c3ccc(-c4cccc(F)c4)c(=O)n3C[C@H]1[C@H](CO)[C@H]2C(=O)NCCCN(C)C	/	7.9	/	/	/
O=C(NCCc1ccccc1)c1cc(-c2ccc3c(c2)OCO3)on1	-2.5	44.4*	99.0	6.2	-8.3
Cc1c(NC(=S)N/N=C/c2ccc(O)cc2)c(=O)n(-c2ccccc2)n1C	-1.4	/	95.0	4.8	2.1
CC(=O)Oc1cc2cccc(OC(C)=O)c(=O)c2c(OC(C)=O)c1OC(C)=O	-0.9	/	106.0	30.4*	19.9
CCOC(=O)c1ccccc1NC(=O)CN(c1ccccc1OC)S(C)(=O)=O	-1.7	62.1*	97.0	-6.9	-2.4
SMILES	hiPSC survival	GSIS activator	ABCB6 inh MLPCN	CendR NRP1 mod	ARNT-TACC3 inh
COc1cc(C(=O)COC(=O)c2ccc([N+](=O)[O-])o2)cc(OC)c1OC	0.4	5.1	102.0	21.4*	4.3
COc1cc(OC)cc(C(=O)Nc2ccccc2S(=O)(=O)N2CCCC2OC(C)=O)c1 (centres undefined)	-0.7	/	92.0	18.5*	-8.7
COc1ccc2c3c([nH]c2c1)[C@H](CO)N(Cc1cccnc1)CC31CN(C(=O)c2cccnc2)C1	/	-5.0	/	/	/
O=C(NCCc1nc2ccccc2[nH]1)c1ccco1	1.4	/	86.0	-2.8	1.7
COc1ccc2c3c([nH]c2c1)[C@@H](CO)N(Cc1cccc(Cl)c1)CC31CCN(C(C)=O)CC1	/	-11.1	/	/	/
COc1cccc(-c2cc(C(=O)Nc3cc(C)on3)no2)c1	-0.9	72.8*	98.0	-2.3	-2.1
O=C1C(Nc2ccccc2)=CC(c2ccc(O)cc2)N1c1ccccc1 (centres undefined)	-0.3	-14.6	96.0	2.8	67.4*
CCCNC(=O)C[C@@H]1C[C@@H]2c3cc(NC(=O)c4cccnc4)ccc3O[C@@H]2[C@H](CO)O1	/	-5.6	/	/	-7.1
C[C@H]1CN([C@@H](C)CO)C(=O)Cc2cc(NC(=O)Cc3cn(C)c4ccccc34)ccc2O[C@H]1CN(C)C(=O)Nc1ccccc1	/	-1.5	/	/	-2.9
C/C(=N\Nc1nc2ccccc2s1)c1cccs1	-4.0	-10.7	94.0	6.2	16.8
Cc1ccc(O)c(-c2cc(C(=O)Nc3ccc(S(=O)(=O)N4CC(C)OC(C)C4)cc3)[nH]n2)c1 (centres undefined)	-4.7	/	96.0	4.2	-3.1
O=C(Cc1ccccc1)N1CC2(C1)[C@@H](c1ccccc1)[C@@H](CO)N2S(=O)(=O)Cc1ccccc1	/	-12.9	/	/	/
O=C(COC(=O)c1ccc([N+](=O)[O-])o1)NC1CCS(=O)(=O)C1 (centres undefined)	0.3	1.6	96.0	-33.7	31.1*
CCOC(=O)C1C(=O)C=C(c2cccs2)CC1c1ccccc1 (centres undefined)	-0.1	/	102.0	0.0	5.9
CCC(=O)N(C)C[C@H]1N[C@@H](CO)[C@H]1c1ccc(-c2cccc(C#N)c2)cc1	/	-1.1	/	/	/
O=C(CCC(=O)N1CCCC1)Nc1nnc(C2CCCCC2)s1	0.3	/	93.0	9.2	-3.4
O=C(Nc1ccccc1N1CCOCC1)[C@@H]1O[C@H](CO)[C@H](O)[C@H](O)[C@H]1O	-0.5	4.9	94.0	32.3*	/
COc1cccc(-c2cnc3c(c2)C(=O)N([C@@H](C)CO)C[C@@H](C)[C@H](CN(C)CC2CCCC2)O3)c1	/	-0.3	/	/	/
NS(=O)(=O)c1ccc(CCNc2nn3c(-c4cccc(OC(F)(F)F)c4)cnc3s2)cc1	-0.5	143.4*	94.0	-7.1	/
Cc1ncc(CO)c(/C=N/N=C/c2ccccc2O)c1O	0.8	19.2	104.0	2.8	-4.9
CN(C)CCOC(c1ccc(Cl)cc1)c1ccccn1 (centres undefined)	1.5	4.0	98.0	21.2*!	-2.6

Screening data as filed in PubChem.
